Measured values taken from article PMC4336329 (PLoS ONE, 2015).
Hit rate of the full screen: of about 310,000 compounds, about 14,000 (4.5%) showed an effect of 50% or more. Effects have a minus sign here. This is one part of a sample in which strong results are shown more often than they occur.
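Further: peak tail current of the secondary pulse compared with the same well before compound.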

What follows are molecules tested against human ether-à-go-go-related gene (hERG) potassium channel (human, UniProt Q12809) (assay: primary screen, population patch clamp on CHO cells stably expressing hERG; higher = less effect of the substance).
human ether-à-go-go-related gene (hERG) potassium channel, sequence (Q12809 whole entry, looked up): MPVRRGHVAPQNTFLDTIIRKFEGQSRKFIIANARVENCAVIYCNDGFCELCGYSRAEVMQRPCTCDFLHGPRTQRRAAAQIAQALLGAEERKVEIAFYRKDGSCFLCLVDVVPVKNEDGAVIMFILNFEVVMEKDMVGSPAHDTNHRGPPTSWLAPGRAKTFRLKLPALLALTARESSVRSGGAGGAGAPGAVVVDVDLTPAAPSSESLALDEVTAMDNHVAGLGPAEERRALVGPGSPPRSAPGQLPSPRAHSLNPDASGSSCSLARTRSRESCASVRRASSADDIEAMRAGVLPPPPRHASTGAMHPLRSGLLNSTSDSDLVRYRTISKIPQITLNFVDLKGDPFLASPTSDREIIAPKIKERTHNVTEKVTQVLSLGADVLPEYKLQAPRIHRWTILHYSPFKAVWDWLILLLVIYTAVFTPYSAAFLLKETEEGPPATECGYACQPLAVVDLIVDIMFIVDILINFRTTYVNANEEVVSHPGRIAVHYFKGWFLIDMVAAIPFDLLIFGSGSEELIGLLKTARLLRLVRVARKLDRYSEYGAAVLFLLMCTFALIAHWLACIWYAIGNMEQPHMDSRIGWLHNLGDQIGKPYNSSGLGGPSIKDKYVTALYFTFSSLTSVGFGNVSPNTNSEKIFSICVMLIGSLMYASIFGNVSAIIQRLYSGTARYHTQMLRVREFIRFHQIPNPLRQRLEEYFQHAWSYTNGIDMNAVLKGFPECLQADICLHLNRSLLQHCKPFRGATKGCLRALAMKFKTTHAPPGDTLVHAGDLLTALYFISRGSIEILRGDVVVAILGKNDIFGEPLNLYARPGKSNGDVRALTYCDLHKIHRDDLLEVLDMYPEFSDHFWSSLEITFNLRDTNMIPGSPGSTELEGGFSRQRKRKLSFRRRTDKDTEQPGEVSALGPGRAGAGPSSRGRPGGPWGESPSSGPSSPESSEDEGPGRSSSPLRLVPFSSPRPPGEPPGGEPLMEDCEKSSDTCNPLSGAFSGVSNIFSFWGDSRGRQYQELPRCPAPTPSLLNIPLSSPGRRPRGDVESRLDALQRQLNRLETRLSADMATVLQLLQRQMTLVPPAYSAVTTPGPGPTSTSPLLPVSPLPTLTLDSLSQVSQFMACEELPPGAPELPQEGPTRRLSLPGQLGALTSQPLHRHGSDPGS
In the case of `O=C(CSc1ccccc1)Nc1nccs1`, the “hERG current change (%, negative = inhibition) at 10uM” value is reported as -3.78%.
In the case of `CCCCN(C)C(=O)c1cc2cc3cc(OC)ccc3nc2o1`, the “hERG current change (%, negative = inhibition) at 10uM” value is reported as -30.8%.
In the case of `CCOC(=O)C1CCCN(C(=O)c2cc(-c3ccc(F)cc3)nc3ccccc23)C1` (stereo not shown), the “hERG current change (%, negative = inhibition) at 10uM” value is reported as -33.8%.
`Cc1ccc(NS(=O)(=O)c2ccc(C(=O)N3CCC3)cc2)cc1` was tested, and the “hERG current change (%, negative = inhibition) at 10uM” value was 15.7%.
`Cc1ccc(-c2cc(-c3cccs3)[nH]n2)c(O)c1` was tested, and the “hERG current change (%, negative = inhibition) at 10uM” value was 1.75%.
In the case of `COc1ccc(C2/C=C\CN(C(=O)OCc3ccccc3)CC(=O)N2Cc2ccc(F)cc2)cc1` (stereo not shown), the “hERG current change (%, negative = inhibition) at 10uM” value is reported as -26%.
In the case of `O=C(O)c1ccc(NCc2cccnc2)c([N+](=O)[O-])c1`, the “hERG current change (%, negative = inhibition) at 10uM” value is reported as 30%.
`COc1cc(S(=O)(=O)N(CCc2ccccc2)Cc2cccs2)ccc1-n1cnnn1` was tested, and the “hERG current change (%, negative = inhibition) at 10uM” value was -3.57%.
With `Fc1ccccc1-c1[nH]ncc1-c1nnnn1-c1ccccc1` the “hERG current change (%, negative = inhibition) at 10uM” value was 5.39%.
`Cn1ccnc1C(=O)C1CCCN(Cc2cn[nH]c2-c2ccc(-c3ccccc3)cc2)C1` (stereo not shown) was tested, and the “hERG current change (%, negative = inhibition) at 10uM” value was -67.9%.
`COc1ccc(C(=O)NC(=S)Nc2ccc3[nH]c(=O)[nH]c3c2)cc1` was tested, and the “hERG current change (%, negative = inhibition) at 10uM” value was 15.5%.
In the case of `CCN1CCCC1CNC1=NCCCCC1` (stereo not shown), the “hERG current change (%, negative = inhibition) at 10uM” value is reported as 7.64%.
With `CN(C/N=C(\N)N[N+](=O)[O-])S(=O)(=O)c1ccccc1` the “hERG current change (%, negative = inhibition) at 10uM” value was 19.4%.
For `COc1ccccc1NC(=O)c1nnn(Cc2ccccc2)c1NC(=O)C(F)(F)F`, the “hERG current change (%, negative = inhibition) at 10uM” value was -53%.
With `COc1ccc(C(=O)NCCc2ccc(Cl)cc2)cc1S(=O)(=O)N1CCCCC1C` (stereo not shown) the “hERG current change (%, negative = inhibition) at 10uM” value was -52.3%.
In the case of `O=C(CSc1nc2ccccc2c(=O)n1CCC(=O)N1CCN(c2ccccc2)CC1)NCC1CCCO1` (stereo not shown), the “hERG current change (%, negative = inhibition) at 10uM” value is reported as -45.6%.
In the case of `Nc1nc(NCc2ccco2)nc(N2CCN(Cc3ccccc3)CC2)c1[N+](=O)[O-]`, the “hERG current change (%, negative = inhibition) at 10uM” value is reported as -41.9%.
In the case of `O=S(=O)(c1ccc(SCc2ccccc2)nc1)N1CCCCC1`, the “hERG current change (%, negative = inhibition) at 10uM” value is reported as 4.03%.
With `Brc1ccc(C=Nc2ccc3c(c2)OCCOCCOCCO3)s1` the “hERG current change (%, negative = inhibition) at 10uM” value was -66.2%.
For `O=C(CCCNC(=O)/C(=C/c1ccccc1F)NC(=O)c1ccccc1)OCc1ccccc1`, the “hERG current change (%, negative = inhibition) at 10uM” value was -5.02%.
With `COc1cc2c(cc1OC)C(C)N(C(=O)Nc1ccc(F)cc1)CC2` (stereo not shown) the “hERG current change (%, negative = inhibition) at 10uM” value was 10.6%.
With `CC#CC(=O)N1CCC(CCc2ccccc2)(C(=O)OCC)CC1` the “hERG current change (%, negative = inhibition) at 10uM” value was -61.4%.
For `N#Cc1ccc(C23CC4(C2)[C@H](CN(CC2CCCCC2)[C@@H]4c2ccccc2)C3c2ccccc2)cc1` (stereo partly shown), the “hERG current change (%, negative = inhibition) at 10uM” value was -13.6%.
`COc1ccc(C2Nc3ccccc3C(=O)N2NC(C)=O)c(OC)c1` (stereo not shown) was tested, and the “hERG current change (%, negative = inhibition) at 10uM” value was 14.3%.
In the case of `NC(=O)c1ccc(N=Cc2ccc([N+](=O)[O-])s2)cc1`, the “hERG current change (%, negative = inhibition) at 10uM” value is reported as 8.6%.
With `O=C(CSc1nc(=O)n2ccccc2n1)NCc1ccc2c(c1)OCO2` the “hERG current change (%, negative = inhibition) at 10uM” value was -37.8%.
With `O=c1cc(CN2CCN(Cc3ccccc3)CC2)c2ccc(O)c(O)c2o1` the “hERG current change (%, negative = inhibition) at 10uM” value was -65.8%.
`COc1cccc(C(O)Cc2nc3ccccc3n2C)c1OC` (stereo not shown) was tested, and the “hERG current change (%, negative = inhibition) at 10uM” value was 23.7%.
`C#CCOCCOCCOCCNc1nc(N2CCN(C(=O)[C@H]([C@@H](C)CC)n3cc([C@@H](N)CC(C)C)nn3)CC2)nc(N2CCN(C(=O)[C@H](CCCCN)n3cc([C@@H](N)CC(C)C)nn3)CC2)n1.Cl` was tested, and the “hERG current change (%, negative = inhibition) at 10uM” value was -10.1%.
`Cc1ccc(C(=O)OCC(=O)N2CCOCC2)cc1` was tested, and the “hERG current change (%, negative = inhibition) at 10uM” value was 15.6%.
With `CCOC(=O)c1cnc2cc(C)nn2c1-c1ccccc1` the “hERG current change (%, negative = inhibition) at 10uM” value was 3.92%.
For `O=C(CCC(=O)OCC(=O)c1ccccc1)Nc1cccc(Cl)c1`, the “hERG current change (%, negative = inhibition) at 10uM” value was 21.5%.
`CC[C@@H]1CC=C[C@H]2[C@H]1C(=O)N(Cc1ccccc1)[C@H]2c1ccc(OC)c(Cl)c1` was tested, and the “hERG current change (%, negative = inhibition) at 10uM” value was 10.6%.
In the case of `Cn1c(=O)c2c(nc(SCCN3CCOCC3)n2Cc2ccccc2Cl)n(C)c1=O`, the “hERG current change (%, negative = inhibition) at 10uM” value is reported as -36.8%.
For `COc1cc(C(=O)NCC(=O)NC(C)c2ccc(-n3ccnc3)cc2)cc(OC)c1OC` (stereo not shown), the “hERG current change (%, negative = inhibition) at 10uM” value was -3.06%.
For `Cc1cccc(NCc2nc3ccccc3n2Cc2ccccc2)c1`, the “hERG current change (%, negative = inhibition) at 10uM” value was -13.1%.
`Cc1noc(N)c1C1(O)C(=O)Nc2c(Cl)cc(Cl)cc21` (stereo not shown) was tested, and the “hERG current change (%, negative = inhibition) at 10uM” value was 0.32%.
In the case of `O=C(Nc1ccc2c(c1)OCO2)c1cccc2c1C(=O)N(Cc1cccnc1)C2`, the “hERG current change (%, negative = inhibition) at 10uM” value is reported as -47%.
`Cc1ccc(C)n1CCN1CCN(C(=O)c2ccc(Cl)cc2)CC1` was tested, and the “hERG current change (%, negative = inhibition) at 10uM” value was -50.3%.
In the case of `CCCCCCC/C=N/Nc1nnc(Cc2ccccc2)c(=O)[nH]1`, the “hERG current change (%, negative = inhibition) at 10uM” value is reported as 33.2%.
With `CCN(CC)CCSc1nc2ccc(OC)cc2[nH]1.Cl` the “hERG current change (%, negative = inhibition) at 10uM” value was -64.7%.
For `COc1ccc(Nc2nc(N)nc(CN3CCN(c4ccccn4)CC3)n2)cc1`, the “hERG current change (%, negative = inhibition) at 10uM” value was -65.1%.
`CCCn1c(N)c(C(=O)CN(C)CC(=O)Nc2ccc(F)cc2)c(=O)[nH]c1=O` was tested, and the “hERG current change (%, negative = inhibition) at 10uM” value was -70.6%.
`Cc1cc(/C=C(\C#N)C(=O)NC2CCCCCC2)c(C)[nH]1` was tested, and the “hERG current change (%, negative = inhibition) at 10uM” value was 9.54%.
`COc1cc(NC(=O)c2cccc(C)c2)c(OC)cc1NC(=O)CN1CCOCC1` was tested, and the “hERG current change (%, negative = inhibition) at 10uM” value was -3.88%.
`COc1ccc(S(=O)(=O)N2CCC3(CC2)OCCN3S(=O)(=O)c2cccs2)cc1` was tested, and the “hERG current change (%, negative = inhibition) at 10uM” value was -23.8%.
With `CCC(C)C1(CC)C(=O)NC(=O)N=C1N` (stereo not shown) the “hERG current change (%, negative = inhibition) at 10uM” value was 36.1%.
`O=C(NCCCn1ccnc1)c1cc(-c2ccc(Br)cc2)on1` was tested, and the “hERG current change (%, negative = inhibition) at 10uM” value was -51.6%.
In the case of `COc1ccccc1C(=O)Nc1ccccc1SC`, the “hERG current change (%, negative = inhibition) at 10uM” value is reported as -20.3%.
For `CSc1ncccc1C(=O)NCCc1ccccc1`, the “hERG current change (%, negative = inhibition) at 10uM” value was 7.94%.
`CCOc1ccccc1C1CC(=O)NC2=C1C(=O)CCC2` (stereo not shown) was tested, and the “hERG current change (%, negative = inhibition) at 10uM” value was 13.6%.
`CN(C(=O)CSc1nnc(-c2ccco2)o1)C1CCCCC1` was tested, and the “hERG current change (%, negative = inhibition) at 10uM” value was -7.54%.
With `Fc1ccccc1C1CCN(Cc2nc(CC3CC3)no2)C1` (stereo not shown) the “hERG current change (%, negative = inhibition) at 10uM” value was 2.1%.
`Cc1ccc(Sc2ncccc2COC(=O)NC(C)C)cc1` was tested, and the “hERG current change (%, negative = inhibition) at 10uM” value was 4.99%.
For `Cc1ccc(S(=O)(=O)NC(CCc2ccccc2)CC(=O)C(C)(C)C)cc1` (stereo not shown), the “hERG current change (%, negative = inhibition) at 10uM” value was -0.463%.
`O=C(Nc1nnc(-c2cccs2)o1)C1CC1` was tested, and the “hERG current change (%, negative = inhibition) at 10uM” value was 3.93%.
`Cl.O=C(c1ccc2c(c1)OCCO2)N1CCN(Cc2ccccc2)CC1` was tested, and the “hERG current change (%, negative = inhibition) at 10uM” value was 2.59%.
In the case of `Cl.N=c1sccn1CC(=O)Nc1ccc2c(c1)CCC2`, the “hERG current change (%, negative = inhibition) at 10uM” value is reported as -14.1%.
With `O=CNc1ccc(OP(=O)(Oc2ccccc2)Oc2ccccc2)cc1` the “hERG current change (%, negative = inhibition) at 10uM” value was -61.7%.
With `Cc1ccc(CC(=O)Nc2ccc([N+](=O)[O-])cc2C)cc1` the “hERG current change (%, negative = inhibition) at 10uM” value was 0.803%.
For `CCOC(=O)c1ccc(NC(=S)N(CCCN2CCCC2)Cc2cccs2)cc1`, the “hERG current change (%, negative = inhibition) at 10uM” value was -67.5%.
